The panel holds about 83,000 compounds, 20% with a hit somewhere; the sample as a whole holds those more often.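 Method: cells in 96-well plates; compound added at one concentration; 48 h incubation; percent growth measured; values under 10 scored active.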 A number with no mark means an inactive call. Activity calls are given as the source filed them.

What all share (assay): NCI-60 one-dose screen, 48 h (100 = growth as untreated, 0 = no growth, -100 = all killed)
In assay [1] the test system is SK-MEL-2 melanoma. Particulars: 10 µM.
For assay [2], the system named is EKVX NSCLC. Particulars: 10 µM unless noted.
The subject of assay [3] is UO-31 renal. The conditions noted are these: 10 µM unless noted.
For assay [4], the system named is TK-10 renal. The conditions noted are these: 10 µM unless noted.
For assay [5], the system named is ACHN renal. The conditions noted are these: 10 µM unless noted.
The test system of assay [6] is A498 renal. Particulars: 10 µM unless noted.
Assay [7] relates to MOLT-4 leukemia. The conditions noted are these: 10 µM unless noted.
Assay [8] deals with SR leukemia. The conditions noted are these: 10 µM unless noted.
For assay [9], the system named is RPMI-8226 leukemia. Particulars: 10 µM unless noted.
The subject of assay [10] is OVCAR-8 ovarian. The conditions noted are these: 10 µM unless noted.
For assay [11], the system named is OVCAR-5 ovarian. The conditions noted are these: 10 µM unless noted.
The subject of assay [12] is OVCAR-4 ovarian. The conditions noted are these: 10 µM unless noted.
In assay [13] the test system is SK-OV-3 ovarian. The conditions noted are these: 10 µM unless noted.
In assay [14] the test system is IGROV1 ovarian. The conditions noted are these: 10 µM unless noted.
For assay [15], the system named is OVCAR-3 ovarian. Particulars: 10 µM unless noted.
Assay [16] has as its system HS 578T breast. The conditions noted are these: 10 µM.
In assay [17] the test system is NCI/ADR-RES ovarian. The conditions noted are these: 10 µM unless noted.
Assay [18] concerns CCRF-CEM leukemia. Particulars: 10 µM unless noted.
The test system of assay [19] is CAKI-1 renal. The conditions noted are these: 10 µM unless noted.
In assay [20] the test system is SN12C renal. Particulars: 10 µM unless noted.

For `O=C(c1ccccc1)C(c1ccccc1)N1CCOCC1` (stereo not given), the growth was 91.1% in assay [1]; 99% in assay [2]; 86.9% in assay [3]; 90% in assay [4]; 106% in assay [5]; 111% in assay [6]. Further, the growth is 94.3% in assay [7]; 95.6% in [8]; 101% in assay [9]; 105% in assay [10]; 105% in assay [11]; 108% in [12]. The growth is 105% in assay [13]; 104% in [14]; 101% in [15]; 97% in assay [16]; 98.6% in assay [17].
With `Clc1ccc2c(NCCNc3nc(N4CCCC4)nc4ccccc34)ccnc2c1`, the growth in assay [1] was -42.9% (active); in [2], 24.4%; in assay [3] it was -72.3% (active); in assay [4], -47.3% (active); in [6] it was -5.18% (active); in [18], 5.08% (active). For the same compound, the growth in assay [7] was -5.18% (active); in assay [8], -22.6% (active); in assay [9], -18.2% (active); in assay [10] it was 3.61% (active); in assay [11], 23.6%; in assay [12], -7.19% (active). The growth is -63.3% (active) in assay [13]; 3.56% (active) in [14]; -65.8% (active) in assay [15]; 19.9% in assay [16]; 60.2% in assay [17].
With `COc1cnc2c(c1)C(=O)c1c-2n(CCCn2ccnc2)c(=O)c2cc(Cl)ccc12`, the growth in assay [1] was 50%; in assay [2], 40.2%; in assay [3] it was -0.232% (active); in assay [4] it was 45.9%; in assay [5], -3.65% (active); in assay [19] it was 11.9%. The growth in [6] was -41.2% (active); in assay [18], -11.9% (active); in assay [7], -23.6% (active); in [8], -10.3% (active); in assay [9], -15.3% (active); in assay [10], 17.4%. In addition, the growth is 26.6% in [11]; 40.4% in [12]; -28% (active) in [13]; 35.2% in assay [14]; -8.34% (active) in [15]; 75.1% in assay [16]. For the same compound, in assay [17], the growth was 4.79% (active).
With `CSc1nc2ncnc(SC)c2[nH]1`, the growth in [1] is 99.4%; in [2] it was 94%; in assay [3] it was 82%; in [4], 99.8%; in [5], 103%; in assay [19], 90.9%. The growth was 105% in assay [18]; 98.9% in assay [7]; 90.3% in assay [8]; 106% in assay [9]; 103% in assay [10]; 102% in assay [11]. Moreover, the growth in assay [12] is 101%; in [13], 79.3%; in [14], 114%; in assay [15], 115%; in assay [16], 105%; in assay [17], 108%.
Consider `COc1cc2c(cc1OCCCCN1CCN(CC(=O)Nc3ccc(Cl)cc3C(=O)c3ccccc3Cl)CC1)N=CC1CCCN1C2=O` (stereo not given), for which the growth in [1] was -67.5% (active); in [2], -79% (active); in [20], -81.1% (active); in [4], -90.1% (active); in assay [19], -89.8% (active); in assay [6] it was -97.2% (active). Further, the growth was -59.8% (active) in assay [18]; -44.7% (active) in assay [7]; -66.7% (active) in [8]; -74% (active) in assay [9]; -65.5% (active) in assay [10]; -51.7% (active) in assay [11]. The growth is -91.4% (active) in [12]; -76% (active) in assay [13]; -88.2% (active) in assay [14]; -94.6% (active) in assay [15]; -66.4% (active) in assay [16]; 2.24% (active) in assay [17].
With `COc1cc2c(c(OC)c1)C1c3ccccc3NC(=O)N1CC2` (stereo not given), the growth in [2] is 42.1%; in assay [20] it was 39%; in assay [3], 36.8%; in assay [4], 49.5%; in assay [5], 44.9%; in assay [19], 34.3%. In addition, the growth in assay [6] is -7.8% (active); in assay [18], 10.7%; in assay [7], 30.6%; in assay [8] it was 13.2%; in assay [9], 16.4%; in assay [10], 44.3%. The growth is 48.6% in assay [11]; 50.4% in assay [12]; 52.8% in [13]; 60.2% in assay [14]; -6.26% (active) in assay [15]; 16.4% in assay [16]. The growth in assay [17] was 1.85% (active).
For `CSc1nc2ncncc2[nH]1`, the growth is 91.2% in [2]; 91.4% in assay [20]; 90.7% in [3]; 102% in [4]; 104% in assay [5]; 621% in assay [19]. Further, the growth in [6] was 78.2%; in assay [18], 97.7%; in assay [7], 95%; in assay [8], 95.2%; in assay [9], 201%; in assay [10], 104%. Besides, the growth in assay [11] was 93.9%; in assay [12], 102%; in assay [13], 113%; in assay [14], 76.1%; in [15], 109%; in assay [16], 74.8%.
Consider `Cc1cc(NCC(=O)Nc2ccc(-c3nc4ccccc4s3)cc2)no1`, for which the growth in assay [2] was 108%; in assay [20], 102%; in assay [3], 77%; in assay [4], 92.1%; in [5] it was 111%; in assay [19] it was 104%. Besides, the growth in [6] is 89.7%; in assay [18] it was 53.7%; in assay [7] it was 46.7%; in assay [8] it was 69.9%; in [9] it was 98.4%; in assay [10], 96.4%. For the same compound, the growth was 119% in assay [11]; 111% in [12]; 120% in [13]; 88.5% in assay [14]; 99.3% in assay [15]; 101% in [16]. The growth in [17] was 103%.

(Values after PubChem BioAssay (NCI).)
